# From PubChem BioAssay (Tox21)
# Results filed as inconclusive are left out. Where a call stands in place of a potency, no number is given. Calls of active or inactive are those of the source. The call rests on the fitted dose curve; in most records, active means well fitted curve in the direction sought with a large enough effect in the repeat runs; inconclusive means weak or mixed curves; inactive means no such curve, though single readings can be large; an effect the other way counts as inactive or inconclusive.
# Test: qHTS RealTime-Glo MT Cell Viability Assay in HepG2 cells - 16 hour (AID 1224885); further: nearly all actives have a fitted effect of over 50% in size; further: potency means the concentration at half of the fitted maximal effect
# Conditions: RealTime-Glo luminescence; series mostly up to 76.8 µM
# Method in brief: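 qHTS, HepG2, 600 cells/well, RealTime-Glo (NanoLuc + prosubstrate) added with cells; 5 h preincubation; DMSO compound addition; 37 C; luminescence at 0/8/16/24/32/40 h.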
row,Compound,Potency
1,C=CC(=O)O,inactive
2,COc1cc(NC(C)CCCN)c2ncccc2c1 (configuration not stated),inactive
3,COc1cc(NS(=O)(=O)c2ccc(N)cc2)nc(C)n1,inactive
4,CC(=O)NCCO,inactive
5,CN(C)CC/C=C1\c2ccccc2Sc2ccc(Cl)cc21,23.9 µM (active)
6,COc1cc(OC)c2ccc(=O)oc2c1,inactive
7,Nc1nc(-c2ccc([N+](=O)[O-])cc2)cs1,inactive
8,O=C(C(=O)c1ccco1)c1ccco1,inactive
9,CC(C(=O)O)c1ccc(C(=O)c2cccs2)cc1 (configuration not stated),inactive
10,CCCCCCC(CO)CCCC (configuration not stated),inactive

# Test: qHTS RealTime-Glo MT Cell Viability Assay in HEK293 cells - 24 hour (AID 1224886); further: nearly all actives have a fitted effect of over 50% in size; further: potency means the concentration at half of the fitted maximal effect
# Conditions: RealTime-Glo luminescence; series mostly up to 76.8 µM
# Method in brief: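 Assay medium contained NanoLuc luciferase plus cell-permeant prosubstrate, added with HEK293 cells at 600 cells/well. After 5 h at 37 C/5% CO2 compounds were added; plates stayed at 37 C for 40 h with serial luminescence reads.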
row,Compound,Potency
1,CC(C)(C)C1(CCc2ccc(Cl)cc2)CO1 (configuration not stated),inactive
2,O=C1OC[C@H](Cc2cccc(O)c2)[C@H]1Cc1cccc(O)c1,inactive
3,Nc1ccc(NC(=O)c2ccc(N)cc2)cc1,inactive
4,O=C(O)CCCc1c[nH]c2ccccc12,inactive
5,CC[C@@H](CO)NCCN[C@@H](CC)CO,inactive
6,CC(C)(C)C(O)/C=C/c1ccc2c(c1)OCO2 (configuration not stated),inactive
7,C/C(C=O)=C\c1ccccc1,inactive
8,CCO[Si](C)(CCCOCC1CO1)OCC (configuration not stated),inactive
9,ClC1=C(Cl)C1(Cl)Cl,inactive
10,Nc1c(Cl)cc(Cl)cc1[N+](=O)[O-],inactive
11,CCCCCCCC/C=C/C(=O)O,inactive
12,CC(=O)N[C@@H](Cc1ccc(O)cc1)C(=O)O,inactive
13,Cc1ccc(Nc2c(F)cccc2Cl)c(CC(=O)O)c1,inactive
14,CCCOC(=O)c1c(Cl)c(Cl)c(Cl)c(Cl)c1C(=O)OCCC,inactive
15,COc1ccc(/C=C/C(=O)c2ccc(OC)cc2OC)cc1,inactive
16,Nc1ccc(N=Nc2ccc(N)cc2)cc1,inactive
17,CC1=C2[C@@H]([C@H](C)CC[C@H]2/C=C(\C)C(=O)O)[C@H](O)C1,inactive
18,O=C1CC[C@@H](C(=O)O)N1,inactive
19,C=CC(=O)O,inactive
20,COc1cc(NC(C)CCCN)c2ncccc2c1 (configuration not stated),inactive
21,O=C(O)/C=C/c1ccc(O)c(O)c1,inactive
22,COc1cc(NS(=O)(=O)c2ccc(N)cc2)nc(C)n1,inactive
23,CC(=O)NCCO,inactive
24,CN(C)CC/C=C1\c2ccccc2Sc2ccc(Cl)cc21,23.9 µM (active)
25,COc1cc(OC)c2ccc(=O)oc2c1,inactive
26,CCCCCc1ccco1,inactive
27,Nc1nc(-c2ccc([N+](=O)[O-])cc2)cs1,inactive
28,CC(C(=O)O)c1ccc(C(=O)c2cccs2)cc1 (configuration not stated),inactive
29,CCCCCCC(CO)CCCC (configuration not stated),inactive

# Test: qHTS RealTime-Glo MT Cell Viability Assay in HEK293 cells - 8 hour (AID 1224887); further: top concentration of the series differs between compounds; nearly all actives have a fitted effect of over 50% in size
# Conditions: RealTime-Glo luminescence; series mostly up to 76.8 µM
# Method in brief: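 Viable HEK293 cells reduce a cell-permeant prosubstrate; the product diffuses out and is consumed by NanoLuc in the medium to give light. Compounds went in after a 5 h incubation and plates were read over the treatment course.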
row,Compound,Potency
1,CC(C)(C)C1(CCc2ccc(Cl)cc2)CO1 (configuration not stated),inactive
2,Nc1ccc(NC(=O)c2ccc(N)cc2)cc1,inactive
3,O=C(O)CCCc1c[nH]c2ccccc12,inactive
4,CC[C@@H](CO)NCCN[C@@H](CC)CO,inactive
5,CC(C)(C)C(O)/C=C/c1ccc2c(c1)OCO2 (configuration not stated),inactive
6,CCO[Si](C)(CCCOCC1CO1)OCC (configuration not stated),inactive
7,COc1ccc(-c2cc(C(F)F)nn2-c2ccc(S(N)(=O)=O)cc2)cc1F,inactive
8,COC(=O)Nc1nc2ccc(C(=O)C3CC3)cc2[nH]1,inactive
9,CCCCCCCC/C=C/C(=O)O,inactive
10,CC(=O)N[C@@H](Cc1ccc(O)cc1)C(=O)O,inactive
11,Cc1ccc(Nc2c(F)cccc2Cl)c(CC(=O)O)c1,inactive
12,C=Cc1ccc(OC(C)=O)cc1,inactive
13,CCCOC(=O)c1c(Cl)c(Cl)c(Cl)c(Cl)c1C(=O)OCCC,inactive
14,Nc1ccc(N=Nc2ccc(N)cc2)cc1,inactive
15,C=CC(=O)O,inactive
16,O=C(O)/C=C/c1ccc(O)c(O)c1,inactive
17,CC(=O)NCCO,inactive
18,COc1cc(OC)c2ccc(=O)oc2c1,inactive
19,CCCCCc1ccco1,inactive
20,CC(C(=O)O)c1ccc(C(=O)c2cccs2)cc1 (configuration not stated),inactive
21,CCCCCCC(CO)CCCC (configuration not stated),inactive

# Test: A CellTox Green Cytotoxicity Assay to monitor cytotoxicity in HEK293 cells - 16 hour (AID 1224888); further: nearly all actives have a fitted effect of over 35% in size
# Conditions: CellTox Green fluorescence; series mostly up to 76.8 µM
# Method in brief: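 Fluorescence intensity, read at 0, 8, 16, 24, 32 and 40 h of compound treatment, reflected dye binding to DNA of dead HEK293 cells; compounds (23 nL, DMSO) were added 5 h after plating cells with reagent.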
row,Compound,Potency
1,c1ccc(CNc2ncnc3c2ncn3C2CCCCO2)cc1 (configuration not stated),inactive
2,CC(C)(C)C1(CCc2ccc(Cl)cc2)CO1 (configuration not stated),inactive
3,O=C1OC[C@H](Cc2cccc(O)c2)[C@H]1Cc1cccc(O)c1,inactive
4,Nc1ccc(NC(=O)c2ccc(N)cc2)cc1,inactive
5,O=C(O)CCCc1c[nH]c2ccccc12,inactive
6,CC[C@@H](CO)NCCN[C@@H](CC)CO,inactive
7,CC(C)(C)C(O)/C=C/c1ccc2c(c1)OCO2 (configuration not stated),inactive
8,C/C(C=O)=C\c1ccccc1,inactive
9,CCO[Si](C)(CCCOCC1CO1)OCC (configuration not stated),inactive
10,ClC1=C(Cl)C1(Cl)Cl,inactive
11,Nc1c(Cl)cc(Cl)cc1[N+](=O)[O-],inactive
12,COc1ccc(-c2cc(C(F)F)nn2-c2ccc(S(N)(=O)=O)cc2)cc1F,inactive
13,COC(=O)Nc1nc2ccc(C(=O)C3CC3)cc2[nH]1,inactive
14,CCCCCCCC/C=C/C(=O)O,inactive
15,CC(=O)N[C@@H](Cc1ccc(O)cc1)C(=O)O,inactive
16,Cc1ccc(Nc2c(F)cccc2Cl)c(CC(=O)O)c1,inactive
17,C=Cc1ccc(OC(C)=O)cc1,inactive
18,CCCOC(=O)c1c(Cl)c(Cl)c(Cl)c(Cl)c1C(=O)OCCC,inactive
19,COc1ccc(/C=C/C(=O)c2ccc(OC)cc2OC)cc1,inactive

row,Compound,Potency
1,Nc1ccc(N=Nc2ccc(N)cc2)cc1,inactive
2,CC1=C2[C@@H]([C@H](C)CC[C@H]2/C=C(\C)C(=O)O)[C@H](O)C1,inactive
3,CNCc1ccc(NC(=O)c2c[nH]c3c2C(=O)CCC3)cc1,inactive
4,O=C1CC[C@@H](C(=O)O)N1,inactive
5,CCCc1nc2c(C)cc(-c3nc4ccccc4n3C)cc2n1Cc1ccc(-c2ccccc2C(=O)O)cc1,inactive
6,C=CC(=O)O,inactive
7,COc1cc(NC(C)CCCN)c2ncccc2c1 (configuration not stated),inactive
8,O=C(O)/C=C/c1ccc(O)c(O)c1,inactive
9,COc1cc(NS(=O)(=O)c2ccc(N)cc2)nc(C)n1,inactive
10,CC(=O)NCCO,inactive
11,COc1cc(OC)c2ccc(=O)oc2c1,inactive
12,CCCCCc1ccco1,inactive
13,Nc1nc(-c2ccc([N+](=O)[O-])cc2)cs1,inactive
14,O=C(C(=O)c1ccco1)c1ccco1,inactive
15,O=C(Oc1ccccc1)c1ccc2ccccc2c1O,inactive
16,CC(C(=O)O)c1ccc(C(=O)c2cccs2)cc1 (configuration not stated),inactive
17,O=C(CCS)OCC(COC(=O)CCS)(COC(=O)CCS)COC(=O)CCS,inactive
18,CCCCCCC(CO)CCCC (configuration not stated),inactive
